The values below come from PubChem BioAssay (NCI).

Test systems include HCT-15 colon; HT29 colon; SNB-75 CNS; SNB-19 CNS; U251 CNS; PC-3 prostate; SK-MEL-5 melanoma; UACC-62 melanoma; LOX IMVI melanoma; SK-MEL-28 melanoma; SK-MEL-2 melanoma; EKVX NSCLC; SN12C renal; UO-31 renal; TK-10 renal; ACHN renal; CAKI-1 renal; CCRF-CEM leukemia; MOLT-4 leukemia.
Holding throughout (assay): NCI-60 one-dose screen, 48 h (100 = growth as untreated, 0 = no growth, -100 = all killed)
Holding throughout (conditions): 10 µM unless noted

Each structure is given as a SMILES string. This is part of a sample that, as a whole, favours compounds with a hit. Of some 83,000 tested, about 20% had one in any assay.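 Plates (96-well) were seeded with cells, treated with compound at one concentration, and incubated for 48 hours before percent growth was determined.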 Values without a mark were called inactive. Activity calls are given as the source filed them. The calls were made as follows: active = growth percent below 10; inactive = the rest.

In the case of `CC(=O)OCC(=O)C1(O)C(C)CC2C3C=C(C)C4=Cc5c(cnn5-c5ccccc5)CC4(C)C3C(O)CC21C` (configuration not stated), the growth is -36.2% (active) with HCT-15 colon; -54.9% (active) with HT29 colon; -8.24% (active) with SNB-75 CNS; 10.3% with SNB-19 CNS; 14.3% in the assay with U251 CNS; 9.92% (active) with PC-3 prostate. Moreover, the growth in the assay on SK-MEL-5 melanoma is -14.2% (active); in the assay on UACC-62 melanoma, -26.6% (active); in the assay with LOX IMVI melanoma it was 6.79% (active); in the assay on SK-MEL-28 melanoma, 35.3%; in the assay with SK-MEL-2 melanoma, 25.1%; in the assay with EKVX NSCLC, 27%. The growth with SN12C renal was 33.5%; in the assay with UO-31 renal, -11.6% (active); with TK-10 renal it was 38.7%; in the assay on ACHN renal, 22.8%; with CAKI-1 renal it was 21.3%; in the assay on CCRF-CEM leukemia, 10.6%. In the assay with MOLT-4 leukemia, the growth is 9.2% (active).
As to `Cc1nn(-c2ccccc2)c(N2CCOCC2)c1/C=N/N=c1\sc2ccccc2n1C`, the growth in the assay on HCT-15 colon is 39.1%; in the assay with HT29 colon, 66.5%; with SNB-75 CNS, 99.2%; with SNB-19 CNS, 87.3%; in the assay with U251 CNS, 55.2%; with PC-3 prostate, 49%. In addition, the growth with SK-MEL-5 melanoma was 38.5%; with UACC-62 melanoma, 71.1%; in the assay on LOX IMVI melanoma it was 57.9%; in the assay with SK-MEL-28 melanoma, 75.9%; in the assay with SK-MEL-2 melanoma, 105%; with EKVX NSCLC, 82.2%. The growth in the assay with SN12C renal is 81.7%; with UO-31 renal, 65.2%; with TK-10 renal, 129%; with ACHN renal, 82.4%; in the assay on CAKI-1 renal, 67.3%; with CCRF-CEM leukemia, 67.3%. Moreover, the growth in the assay with MOLT-4 leukemia was 58.6%.
As for `O=S(=O)(c1ccc(N/N=C\c2ccccc2)cc1)c1ccc(N/N=C/c2ccccc2)cc1`, the growth was 88.7% in the assay on HCT-15 colon; 54.7% in the assay on HT29 colon; 87% in the assay on SNB-75 CNS; 81.4% with SNB-19 CNS; 66.6% with U251 CNS; 55.7% in the assay with PC-3 prostate. The growth in the assay on SK-MEL-5 melanoma is 74.7%; in the assay with UACC-62 melanoma it was 70.8%; in the assay on LOX IMVI melanoma, 63.4%; with SK-MEL-28 melanoma it was 75.6%; with SK-MEL-2 melanoma it was 76.5%; in the assay with EKVX NSCLC, 73.7%. Further, the growth in the assay on SN12C renal was 64.9%; in the assay on UO-31 renal, 88.3%; in the assay on TK-10 renal it was 59.4%; with ACHN renal, 57.4%; in the assay with CAKI-1 renal, 67.7%; with CCRF-CEM leukemia it was 88.7%. Also, in the assay on MOLT-4 leukemia, the growth is 82.4%.
With `CCCCCCNC(=O)Oc1ccc(/C(=C(/CC)Cc2ccccc2)c2ccc(OCCN(CC)CC)cc2)cc1`, the growth in the assay with HCT-15 colon was 5.48% (active); in the assay with HT29 colon it was -24.3% (active); in the assay with SNB-75 CNS, 78.8%; with SNB-19 CNS, 69.2%; in the assay with U251 CNS, 43.2%; with PC-3 prostate it was 51.6%. Further, the growth in the assay with SK-MEL-5 melanoma is 51.2%; in the assay on UACC-62 melanoma, 87.6%; in the assay with LOX IMVI melanoma, 80.1%; with SK-MEL-28 melanoma, 80.8%; in the assay with SK-MEL-2 melanoma it was 99.8%; with EKVX NSCLC, 81%. Further, the growth in the assay with SN12C renal was 73.5%; with UO-31 renal, 58%; with TK-10 renal, 93.1%; with ACHN renal, 89.4%; in the assay on CAKI-1 renal, 91%; in the assay with CCRF-CEM leukemia it was 45.4%. In addition, the growth with MOLT-4 leukemia is 35.2%.
Regarding `COc1ccc(/C=N/C2=C(C#N)C(c3ccccc3[N+](=O)[O-])c3ccc4ccccc4c3O2)cc1` (configuration not stated), the growth with HCT-15 colon was 75.3%; in the assay on HT29 colon it was 112%; in the assay with SNB-75 CNS it was 61.3%; with SNB-19 CNS, 96.6%; in the assay on U251 CNS it was 101%; in the assay on PC-3 prostate, 71.7%. The growth was 81.9% in the assay on SK-MEL-5 melanoma; 81.1% in the assay on UACC-62 melanoma; 90.3% with LOX IMVI melanoma; 113% in the assay on SK-MEL-28 melanoma; 92.8% in the assay with SK-MEL-2 melanoma; 72.1% with EKVX NSCLC. Moreover, the growth with SN12C renal is 91.6%; in the assay with UO-31 renal it was 64.8%; with TK-10 renal it was 182%; in the assay with ACHN renal, 90.8%; in the assay on CAKI-1 renal it was 68.3%; in the assay with CCRF-CEM leukemia, 106%. The growth in the assay with MOLT-4 leukemia is 89.5%.
Turning to `CCCCCCN(C)Cc1ccc(OCCOc2ccc(CN(C)CCCCCC)cc2)cc1`, the growth was 5.57% (active) with HCT-15 colon; 1.29% (active) with HT29 colon; 28.8% in the assay with SNB-75 CNS; 27.9% with SNB-19 CNS; 7.97% (active) in the assay with U251 CNS; 23.9% in the assay on PC-3 prostate. Further, the growth in the assay with SK-MEL-5 melanoma is -99.7% (active); in the assay on UACC-62 melanoma, -11.5% (active); with LOX IMVI melanoma, -95.3% (active); in the assay on SK-MEL-28 melanoma, -68.7% (active); in the assay with SK-MEL-2 melanoma it was -40.8% (active); in the assay with EKVX NSCLC it was 55.3%. In addition, the growth was 40.1% with SN12C renal; -5.75% (active) with UO-31 renal; 31.6% in the assay with TK-10 renal; 35.1% with ACHN renal; 27.2% with CAKI-1 renal; 13.3% in the assay with CCRF-CEM leukemia. Moreover, the growth in the assay on MOLT-4 leukemia is -4.95% (active).
With `C=CCn1c(SCC(=O)Nc2ccc(C(=O)/C=C/c3cc(OC)c(OC)c(OC)c3)cc2)nnc1-c1cc(-c2ccc(S(C)(=O)=O)cc2)nc2ccccc12`, the growth was 69.7% in the assay with HCT-15 colon; 81.3% in the assay on HT29 colon; 55.7% in the assay on SNB-75 CNS; 74.1% in the assay with SNB-19 CNS; 88.3% in the assay with U251 CNS; 88.8% with PC-3 prostate. Besides, the growth is 82.7% with SK-MEL-5 melanoma; 75.5% in the assay on UACC-62 melanoma; 67% with LOX IMVI melanoma; 108% in the assay on SK-MEL-28 melanoma; 103% in the assay with SK-MEL-2 melanoma; 90.9% in the assay on EKVX NSCLC. Further, the growth was 88.5% in the assay with SN12C renal; 78.4% with UO-31 renal; 159% in the assay on TK-10 renal; 91.9% in the assay on ACHN renal; 77.3% in the assay on CAKI-1 renal; 35% in the assay with CCRF-CEM leukemia. In addition, in the assay on MOLT-4 leukemia, the growth was 56.3%.
For the molecule `COc1cc2c(cc1[N+](=O)[O-])-c1ccc([N+](=O)[O-])cc1/C2=N/NC(N)=S`, the growth with HCT-15 colon was 72.3%; in the assay with HT29 colon it was 48.7%; in the assay with SNB-75 CNS, 48.7%; in the assay with SNB-19 CNS it was 58.8%; in the assay on U251 CNS, 47.1%; in the assay with PC-3 prostate it was 58%. The growth in the assay on SK-MEL-5 melanoma was 63.1%; with UACC-62 melanoma it was 36.4%; in the assay with LOX IMVI melanoma it was 43.5%; with SK-MEL-28 melanoma it was 95.4%; in the assay on SK-MEL-2 melanoma, 87.8%; in the assay on EKVX NSCLC it was 68.5%. The growth was 67.1% in the assay on SN12C renal; 29.6% with UO-31 renal; 77.4% in the assay with TK-10 renal; 37.4% in the assay with ACHN renal; 64.1% in the assay on CAKI-1 renal; 56.6% in the assay with CCRF-CEM leukemia. Also, the growth in the assay on MOLT-4 leukemia is 60.1%.
